Experimental data reported in PubChem BioAssay (NCI).
Compounds without any hit were thinned out: in the full panel of roughly 83,000, 20% have a hit.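 Cell lines were cultured in 96-well plates, exposed to a single compound concentration, and assessed for percent growth 48 hours later.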 Unmarked numbers belong to inactive results. Active and inactive are the calls of the source.

What follows are compounds tested on BT-549 breast (assay: NCI-60 one-dose screen, 48 h (100 = growth as untreated, 0 = no growth, -100 = all killed)). Conditions: 10 µM unless noted.
Description: Growth inhibition of the BT-549 human tumor cell line is measured as a screen for anti-cancer activity. Cells are grown in 96 well plates and exposed to the test compound for 48 hours. Compounds are tested at a single concentration, which is 10^-5 M for most compounds. The reported endpoint is percent growth (GI% or GIPRCNT), where numbers from 0 - 100% represent growth inhibition, and numbers from -100% - 0 represent cell death. For example, a value of 40 represents 60% growth inhibition. A value of 0 means no net growth occurred over the course of the experiment. A value of -40 indicates 40% of cells at the beginning of the experiment died by the end of the experiment. A value of -100 means all cells are dead at the end of the experiment.
NCI-60 Human Tumor Cell Lines Screen was performed using the standard one-dose NCI protocol, which is described in more detail at https://dtp.cancer.gov/discovery_development/nci-60/default.htm.
Compounds with GIPRCNT values below 10 were considered active. Activity score was based on GIPRCNT using the following formula: […]
Score is 0 for GIPRCNT values of 100 or above, 50 for GIPRCNT values of 0, and 100 for GIPRCNT values of -100.

Structure (SMILES) | growth
CC(=O)Oc1ccccc1C(=O)Nc1ccc(C(=O)/C=C/c2ccncc2)cc1 | 57.1%
O=C1Nc2cc(Cl)ccc2/C1=C\c1ccc(OCc2ccc(Br)cc2F)cc1 | -69.3% (active)
O=C(CSc1nc2sc3c(c2c(=O)n1-c1ccc(Cl)cc1)CCCC3)N/N=C/c1ccc(F)cc1 | 116%
O=C(CSc1nc2sc3c(c2c(=O)n1-c1ccc(Cl)cc1)CCCC3)NNC(=O)Nc1cccc(C(F)(F)F)c1 | 54%
CC(=NNc1ncnc2ccccc12)c1ccc(S(C)(=O)=O)cc1 | 105%
N#Cc1nc(-c2ccccc2)oc1S(=O)(=O)N1CCN(CCc2ccccn2)CC1 | 107%
c1ccc2c(NCCCN3CCOCC3)c3oc4ccccc4c3nc2c1 | 3.61% (active)
NC(=O)c1c(NC(=O)c2ccc(C3CCCCC3)cc2)sc2c1CCC(=O)C2 | -2.9% (active)
O=C(CN1CCOCC1)NNc1ncnc2ccccc12 | 100%
OC1CCN(CCCOc2c3ccc(Cl)cc3nc3c2oc2ccccc23)CC1 | -2.71% (active)
Nc1cc(-c2c[nH]c3ccccc23)nc2cc(-c3c[nH]c4ccccc34)nn12 | 84.4%
C/C(=N/NC(N)=S)c1ccc(Nc2nc(SCC(C)C)nc(-c3ccc(F)cc3)c2C#N)cc1 | 55.8%
O=C(c1ccc(Cl)cc1)C1[C@H](c2ccc(Cl)cc2)[C@@H](c2ccccc2)NC12C(=O)Nc1ccc(Br)cc12 (stereo not given in full) | 61.4%
CCN(CC)c1ccc(C=O)c(OCc2cn(CC(=O)Nc3ccc(Cl)cc3)nn2)c1 | 81.4%
Cc1[nH]nc2ncc(C#Cc3cncc(C(=O)Nc4ccc(CN5CCN(C)CC5)c(C(F)(F)F)c4)c3)cc12 | 64.5%
C#Cc1nc(C2=C(C)C(=O)/C(=N/OC(C)=O)C2)cs1 | 95%
C[C@@H]1CN(c2ccc3ncc(C#Cc4cncc(C(=O)Nc5ccc(CN6CCN(C)CC6)c(C(F)(F)F)c5)c4)n3n2)C[C@H](C)O1 | -27.2% (active)
Fc1ccc(-c2cc3nc(C(Cl)Cl)nc(-c4ccc(Cl)cc4)n3n2)cc1 | 72.4%
C/C(=C(/c1ccc(Cl)cc1)c1ccc(OCCN)cc1)c1ccc(C)cc1 | 117%
N/C(=N\c1nc2c(Br)cccc2s1)C(Br)Br | 29.2%

Structure (SMILES) | growth
COc1cc(/C=C/C(=O)c2cc(OC)c(OC)c(OC)c2)ccc1OCc1ccc(F)cc1 | 8.09% (active)
CCCC(=O)NC(c1cccnc1)c1cc(C)c2cccnc2c1O (stereo not given) | 69.5%
N#Cc1nc(-c2ccccc2)oc1N1CCC(CO)C1 (stereo not given) | 95.3%
COc1ccc(-n2c(SCC(=O)Nc3ccc(-c4nc5ccccc5[nH]4)cc3)nc3ccccc3c2=O)cc1 | -65% (active)
Cc1cc2nc3c4cc(Cl)ccc4n(CC(=O)NCCN(C)C)c3nc2cc1C | 88.1%
Clc1ccc(Cc2nnc3sc(-c4cccnc4)nn23)cc1 | 95.5%
CN1CCc2c(sc3ncnc(N/N=C/c4ccc(Cl)c(Cl)c4)c23)C1 | 42.2%
O=[N+]([O-])c1ccc(O)c2ncccc12 | 61.4%
CCCC(=O)NC(c1ccc(N(CC)CC)cc1)c1cc(C)c2cccnc2c1O (stereo not given) | 29.9%
Clc1ccc2c(NCCCn3ccnc3)c3oc4ccccc4c3nc2c1 | 81.2%
CS(=O)(=O)c1ccc(-c2nc3ccccn3c2/C=N/Nc2nc(-c3ccc(Cl)cc3)cs2)cc1 | 103%
CC(=O)Nc1cc(F)cc(-c2ccc3[nH]cc(-c4ccccc4)c3n2)c1 | 73.1%
O=C(CSc1nc2sc3c(c2c(=O)n1-c1ccc(Cl)cc1)CCCC3)NNC(=O)Nc1ccc(Cl)c(C(F)(F)F)c1 | 69%
COc1ccc(-c2nc3ccc(-c4nnc(SCC(=O)Nc5ccc(C(C)=O)cc5)o4)cc3[nH]2)cc1 | 112%
O=C(c1ccc(O)cc1)C1[C@H](c2ccc(Cl)cc2)[C@@H](c2ccccc2)NC12C(=O)Nc1ccc(Cl)cc12 (stereo not given in full) | 77.3%
Cn1ccnc1C(=O)/C=C/c1ccc(NC(=O)Nc2ccccc2)cc1 | -3.85% (active)
Cn1cc(-c2cc(N)n3nc(-c4cn(C)c5ccc(Br)cc45)cc3n2)c2cc(Br)ccc21 | 105%
[Cl][Ru].c1ccc(-c2cc(-c3ccccn3)nc(-c3ccccn3)c2)cc1.c1ccc(-c2ccnc3c2ccc2c(-c4ccccc4)ccnc23)cc1 | -94.6% (active)
COc1ccc(COc2ccc(/C=C3/C(=O)Nc4cc(Cl)ccc43)cc2)cc1 | 102%
Clc1ccc2c(NCCCN3CCOCC3)c3oc4ccccc4c3nc2c1 | 104%
